Among all 1,900 compounds or so, about 15 (0.8%) were called active.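 How the source made its calls: active means every replicate shows at least 50% inhibition; inconclusive means mean inhibition at least 50% but some replicate below; inactive means the rest.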 The sample as a whole holds a higher share of actives than the screen did.
These compounds were tested against DNA repair protein RAD52 homolog (Homo sapiens) (UniProt P43351) (assay: RAD52 ssDNA annealing inhibitors, primary screen, biochemical, FRET, single point (AID 651660;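 further: 0% = median of neutral control wells and 100% = median of positive control wells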)). Conditions: Recombinant RAD52 ssDNA annealing, FRET fluorescence, 30 min; at 18.7 µM; hits give high values.
Sequence of DNA repair protein RAD52 homolog (Homo sapiens) (P43351 whole entry, looked up): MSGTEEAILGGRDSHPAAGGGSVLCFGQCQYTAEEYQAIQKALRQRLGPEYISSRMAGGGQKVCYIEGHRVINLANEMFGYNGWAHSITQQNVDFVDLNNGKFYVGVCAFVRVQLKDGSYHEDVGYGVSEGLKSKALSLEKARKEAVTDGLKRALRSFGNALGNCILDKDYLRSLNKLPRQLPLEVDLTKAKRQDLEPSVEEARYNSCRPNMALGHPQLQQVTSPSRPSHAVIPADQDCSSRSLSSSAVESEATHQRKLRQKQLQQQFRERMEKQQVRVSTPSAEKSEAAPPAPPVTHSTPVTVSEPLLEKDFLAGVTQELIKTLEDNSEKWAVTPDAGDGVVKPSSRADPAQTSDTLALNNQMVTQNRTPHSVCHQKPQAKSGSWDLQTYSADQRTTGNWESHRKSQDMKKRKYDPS
For `COC1(C)CC2C(CC1OC(=O)c1cc([N+](=O)[O-])cc([N+](=O)[O-])c1)C2(C)C` (configuration not stated), the inhibition was 2.54% (inactive).
For `CC(C)CC(NC(=O)CNC(=O)C1O[C@@H]2OC(C)(C)O[C@@H]2[C@H]2OC(C)(C)O[C@@H]12)C(=O)O` (some centres not stated), the inhibition was -7% (inactive).
`OC12CCCCC1C(c1ccc3c(c1)OCO3)N(Cc1cccc(F)c1)CC2` (configuration not stated) was tested, and the inhibition was -0.832% (inactive).
In the case of `Cc1ccc2nc(N=C(N)N)nc(C)c2c1`, the inhibition is reported as 66.7% (active).
With `C[C@]12CC[C@@H]3c4ccc(O)cc4CC[C@H]3[C@@H]1C[C@@H](O)[C@@H]2O[C@@H]1O[C@H](C(=O)O)[C@@H](O)[C@H](O)[C@H]1O` the inhibition was 5.26% (inactive).
In the case of `NC(N)=N/N=C/c1cccc(Cl)c1Cl`, the inhibition is reported as 18.4% (inactive).
In the case of `O=C(c1ccc(-c2ccccc2)c(F)c1)C1CCCN(C(=O)c2cncs2)C1` (configuration not stated), the inhibition is reported as -5.72% (inactive).
In the case of `Cn1c(=O)[nH]c(=O)c2c1ncn2CCN1CCOCC1`, the inhibition is reported as -9.6% (inactive).
`CCc1cccc(OC2OC(CO)C(O)C(O)C2NC(C)=O)c1` (configuration not stated) was tested, and the inhibition was -3.23% (inactive).
For `N/C(=N\OC(=O)c1ccc(Br)o1)c1ccccn1`, the inhibition was -4.88% (inactive).
In the case of `CC(C)c1ccccc1OCCNC(=S)NC(=O)c1cccnc1`, the inhibition is reported as -11.8% (inactive).
`COc1ccc2c(C=O)cn(C)c2c1` was tested, and the inhibition was -1.85% (inactive).
`O=C(CNC(=O)OCc1ccccc1)NC1CCCCCC1` was tested, and the inhibition was 0.625% (inactive).
`CCN(CC)c1ccc([C@H]2[C@@H]3CCCC[C@]3(O)CCN2CC(=O)NCc2ccco2)cc1` was tested, and the inhibition was -20.6% (inactive).
For `CC1(C)CC(NCc2ccccc2)CCO1` (configuration not stated), the inhibition was -6.22% (inactive).
With `COC(=O)c1ccc(OCCCCN2CC(C)OC(C)C2)cc1` (configuration not stated) the inhibition was -1.97% (inactive).
With `Cn1c2ccccc2c2cc(/C=C(\NC(=O)c3ccccc3)C(=O)O)ccc21` the inhibition was -10.8% (inactive).
For `O=C(OCCNC(=O)c1ccc2ccccc2n1)c1ccc(F)cc1`, the inhibition was 3.05% (inactive).
With `NC(=O)[C@@H]1[C@@H]2C(=O)N(c3ccc(F)cc3)C(=O)[C@@H]2[C@H]2C=Cc3ccccc3N21` the inhibition was -124% (inactive).
In the case of `COc1ccc(NC(=O)CC(c2ccccc2)c2ccco2)cc1` (configuration not stated), the inhibition is reported as -8.33% (inactive).
For `CSCC[C@H](NC(=O)NC1CCCC1)C(=O)O`, the inhibition was -5.4% (inactive).
With `Nc1ncnc2c1ncn2C1OC(CO)C(O)C1O` (configuration not stated) the inhibition was -0.087% (inactive).
For `COc1ccc(C(CC(=O)N2CCOCC2)C(C)C)cc1` (configuration not stated), the inhibition was 4.92% (inactive).
For `COc1cccc(/C=C/C(=O)c2c(O)cc(C)oc2=O)c1O`, the inhibition was -38.5% (inactive).
For `CC1(C)CC(=O)c2cn3c(nc2C1)nc1ccccc13`, the inhibition was -4.04% (inactive).
For `CC(=O)NCCCC(=O)NC(CCC(=O)OCc1ccccc1)C(=O)OCc1ccccc1` (configuration not stated), the inhibition was -10.8% (inactive).
With `Cc1ccc2[nH]c(=O)c(Cc3ccccc3)c(O)c2c1` the inhibition was -9.59% (inactive).
With `O=c1c(-c2ccc3c(c2)OCCO3)coc2cc(OC3OC(CO)C(O)C(O)C3O)ccc12` (configuration not stated) the inhibition was 2.13% (inactive).
With `O=C(O)c1ccc(-c2ccc(O)c(F)c2)cc1` the inhibition was -3.36% (inactive).
With `COc1ccc(-c2noc(CCc3ccccc3)n2)cc1` the inhibition was -6.01% (inactive).
`CCC(C)NCCOCCOc1ccc(Cl)cc1Br` (configuration not stated) was tested, and the inhibition was 9.51% (inactive).
For `CCOC(=O)c1cnc2ccccc2c1NCCO`, the inhibition was 10.9% (inactive).
In the case of `CN(C)c1ccc(C(CN)c2c[nH]c3ccccc23)cc1` (configuration not stated), the inhibition is reported as -2.21% (inactive).
In the case of `COc1ccccc1N=CC1=C(O)CC(c2ccccc2)CC1=O` (configuration not stated), the inhibition is reported as -25.4% (inactive).
For `C[C@H](NC(=O)OC(C)(C)C)C(=O)NCC1CCC(C(=O)O)CC1` (some centres not stated), the inhibition was -0.108% (inactive).
In the case of `C#CCN1C(=O)C(O)(c2c(C)[nH]c3ccccc23)c2ccccc21` (configuration not stated), the inhibition is reported as -11.1% (inactive).
With `O=[N+]([O-])c1ccc2cn[nH]c2c1` the inhibition was -3.19% (inactive).
`CCc1oc2ccccc2c1C(=O)c1cc(Br)c(O)c(Br)c1` was tested, and the inhibition was -13.4% (inactive).
With `O=C(N/C(=C/C=C\c1ccccc1)C(=O)N1CCOCC1)c1ccc(Br)cc1` the inhibition was 8.04% (inactive).
For `COc1cccc2c1C(=O)O/C2=C/c1ccc2c(c1)OCO2`, the inhibition was -3.05% (inactive).
With `COc1cccc(N2C(=O)CC(c3c[nH]c4ccccc34)C2=O)c1` (configuration not stated) the inhibition was -22.5% (inactive).
With `CC(=O)c1cccc2c(O)c(C3=Nc4ccccc4C3=O)[nH]c12` the inhibition was -6.23% (inactive).
For `Cn1c2ccc(CC(=O)O)cc2c2cc(CC(=O)O)ccc21`, the inhibition was -173% (inactive).
With `COc1ccc(N2C(=O)[C@@H]3Cc4ccccc4CN3C2=O)cc1` the inhibition was -7.83% (inactive).
For `COc1ccc(CN(CCC(c2ccccc2)c2ccc(OC(C)C)cc2)C(=O)CCl)cc1OC` (configuration not stated), the inhibition was 28.8% (inactive).
In the case of `O=C(CS(=O)(=O)Cc1ccccc1)NCc1ccc2c(c1)OCO2`, the inhibition is reported as 1.08% (inactive).
For `O=C(/C=C/c1c[nH]c2ccccc12)c1cccc2ccccc12`, the inhibition was -25.7% (inactive).
`O=C(NCCCCCc1nc2ccccc2[nH]1)c1ccccc1Cl` was tested, and the inhibition was -0.634% (inactive).
`O=C(O)c1ccccc1Nc1cccc(C(F)(F)F)c1` was tested, and the inhibition was -6.2% (inactive).
For `O=C(OCC1OC2OC3(CCCCC3)OC2C2OC3(CCCCC3)OC12)c1ccccc1` (configuration not stated), the inhibition was -6.56% (inactive).
`Cc1ccc2c(c1)C1(C(=O)N2)N2CCCC2C(C(=O)c2ccc3ccccc3c2)C12C(=O)Nc1ccccc12` (configuration not stated) was tested, and the inhibition was 8.82% (inactive).
In the case of `Cc1ccc2c(ccc(=S)n2C)c1`, the inhibition is reported as -5.88% (inactive).
For `CCOc1ccc(C(=O)NCC2(c3ccccc3)CCOCC2)cc1`, the inhibition was -5.73% (inactive).
In the case of `CCOc1ccccc1Oc1coc2cc(OCC(=O)O)ccc2c1=O`, the inhibition is reported as -12.3% (inactive).
With `COc1ccc(NC(=S)NCCc2c[nH]c3ccccc23)cc1` the inhibition was 7.25% (inactive).
With `CCOc1ccc(C(=O)Nc2ccc(N3CCN(C(C)=O)CC3)cc2)cc1[N+](=O)[O-]` the inhibition was -3.31% (inactive).
With `Cc1ccc(C2CC(=O)C(C=NCCN3CCN(C(=S)Nc4ccccc4)CC3)=C(O)C2)cc1` (configuration not stated) the inhibition was 4.06% (inactive).
For `COc1cccc2c(O)cc(=O)n(C)c12`, the inhibition was 6.83% (inactive).
`CC1=C/C(=N\N=C2\NC(=O)C(CC(=O)Nc3ccccc3F)S2)CC(C)(C)C1` (configuration not stated) was tested, and the inhibition was -3.25% (inactive).
For `COc1cc2[nH]c3c(=O)n(CCN4CCOCC4)cnc3c2cc1OC`, the inhibition was 1.23% (inactive).
`CCOC(=O)c1ccc(N2C(=O)C(CC(N)=O)N(CCc3ccc(OC)c(OC)c3)C2=S)cc1` (configuration not stated) was tested, and the inhibition was 3.53% (inactive).
`CCCCc1oc2ccccc2c1C(=O)c1cc(I)c(OCCN(CC)CC)c(I)c1` was tested, and the inhibition was 72.2% (active).
`COc1cc(/C=C/C(=O)N2CCCC2)cc(OC)c1OC` was tested, and the inhibition was -3.32% (inactive).
With `OCCOCCN1CCN(C(c2ccccc2)c2ccc(Cl)cc2)CC1` (configuration not stated) the inhibition was 7.68% (inactive).
For `CN(C)CCCN1c2ccccc2Sc2ccc(C(F)(F)F)cc21`, the inhibition was 29.1% (inactive).
In the case of `CC/C(=C(\c1ccc(O)cc1)c1ccc(OCCN(C)C)cc1)c1ccccc1`, the inhibition is reported as 76% (active).
For `C=C(C)COc1ccc(-c2n[nH]c(C)c2-c2ccc(OC)cc2)c(O)c1`, the inhibition was 17.8% (inactive).
`COc1ccc2[nH]c(=O)c3c(c2c1)OC(C)(C)C=C3` was tested, and the inhibition was -5.72% (inactive).
With `Cc1nc2cc3ccccc3cc2c(=O)[nH]1` the inhibition was -5.13% (inactive).
`CC(=O)C1=C(Nc2ccc(C)cc2)CC(C)(O)C(C(C)=O)C1c1ccco1` (configuration not stated) was tested, and the inhibition was -76.2% (inactive).
In the case of `S=C(NCCOCCOCCNC(=S)Nc1ccccc1)Nc1ccccc1`, the inhibition is reported as 4.23% (inactive).
In the case of `COc1ccc(CNC(=O)C2CCN(C(=O)[C@@H](CC(C)C)NC(=O)OC(C)(C)C)CC2)cc1`, the inhibition is reported as 2.06% (inactive).
With `COCCCNc1nc2c([nH]1)c(=O)[nH]c(=O)n2C` the inhibition was -1.14% (inactive).
`CCOC(=O)c1cc2c(nc1N)CC(C)(CC)OC2` (configuration not stated) was tested, and the inhibition was -11.6% (inactive).
In the case of `CC(C)OC(=O)C1C2C=CC3(CN(CC4CCCO4)C(=O)C13)O2` (configuration not stated), the inhibition is reported as -7.36% (inactive).
With `COc1ccc(/C=C(/C#N)c2cccnc2)cc1OC` the inhibition was -8.25% (inactive).
`C(=C\c1ccc2ccccc2n1)/c1ccccc1` was tested, and the inhibition was 3.46% (inactive).
For `CC(=O)C1=C(NC(=O)c2ccc(C(F)(F)F)cc2)C[C@@H]2[C@H]1C2(C)C`, the inhibition was 4.2% (inactive).
With `CN(C)CCCN1c2ccccc2CCc2ccc(Cl)cc21` the inhibition was 16% (inactive).
In the case of `Cc1nc(NCc2ccco2)c(C#N)c2c1COC(C)(C)C2`, the inhibition is reported as -36.8% (inactive).
In the case of `CC(OC(=O)c1cc(=O)[nH]c2ccccc12)C(=O)c1ccccc1` (configuration not stated), the inhibition is reported as 1.44% (inactive).
For `CN1CCc2c(n(CC(O)CN(CCO)CCO)c3ccccc23)C1=O` (configuration not stated), the inhibition was 11.3% (inactive).
For `CC(=O)N(CCC1(C(C)C)CCOC(C)(C)C1)Cc1ccco1` (configuration not stated), the inhibition was -19% (inactive).
With `COc1ccc(CCNc2ncnc3c2[nH]c2cc(OC)c(OC)cc23)cc1OC` the inhibition was 68.2% (active).
With `Cc1nc(-c2coc3c(CN(C)C)c(O)ccc3c2=O)cs1` the inhibition was 5.53% (inactive).
In the case of `Nc1c2c(nc3ccccc13)CCCC2`, the inhibition is reported as 18.1% (inactive).
`C/C(=N\N=C1\NC(=O)C(CC(=O)Nc2ccc(Cl)cc2)S1)c1ccco1` (configuration not stated) was tested, and the inhibition was -15.6% (inactive).
`C1CCC(C(CC2CCCCN2)C2CCCCC2)CC1` (configuration not stated) was tested, and the inhibition was 62.5% (active).
For `COc1cccc(=O)c2c(C)n(CC(=O)c3ccccc3)c(C)c12`, the inhibition was -138% (inactive).
In the case of `CN(C)CCCN1c2ccccc2Sc2ccccc21`, the inhibition is reported as 7.51% (inactive).
`COC(=O)c1ccc(=O)n(Cc2ccco2)c1` was tested, and the inhibition was -5.57% (inactive).
In the case of `CC1(C)CC(=O)C2=C(C1)c1c(ccc3ccccc13)NC2c1ccco1` (configuration not stated), the inhibition is reported as -27.1% (inactive).
For `O=C(O)CCCNc1ccc(S(=O)(=O)Nc2ccccc2C(=O)O)cc1C(=O)O`, the inhibition was -12.9% (inactive).
In the case of `COc1ccccc1OS(=O)(=O)c1ccc(NC(C)=O)cc1`, the inhibition is reported as 3.22% (inactive).
For `CC12CN3CC(C)(CN(C1)C3c1ccc(Br)cc1O)C2` (configuration not stated), the inhibition was -9.4% (inactive).
For `CC(C)CC(NC(=O)c1cccc(Cl)c1)C(=O)O` (configuration not stated), the inhibition was -8.58% (inactive).
With `COc1cc2cc(C(=O)O)n(C)c2c(OC)c1OC` the inhibition was -3.98% (inactive).
`CN1C(=O)NC(c2ccc(O)cc2)C2=C1CN(c1cccc3ccccc13)C2=O` (configuration not stated) was tested, and the inhibition was -2.34% (inactive).
`CN1CC2CCCC3(C1)C(=O)NC1(CCCCC1)N=C23` (configuration not stated) was tested, and the inhibition was -2.27% (inactive).
`CCOc1ccc2oc(-c3ccccc3)c(C(=O)O)c2c1` was tested, and the inhibition was -1.63% (inactive).
For `COc1ccc2[nH]c(CN3CCN(CC(C)C)C(CCO)C3)c(C)c2c1` (configuration not stated), the inhibition was -14.8% (inactive).
For `Nc1cccc2nc3ccccc3cc12`, the inhibition was 99.5% (active).

From PubChem BioAssay AID651660 (Broad Institute, 2012)
